From PubChem BioAssay AID1508635 (National Center for Advancing Translational Sciences (NCATS), 2021)
Results filed as inconclusive are left out. Calls of active or inactive are those of the source. Calls follow the shape of the dose curve; as a rule, active = well fitted inhibition curve with a large enough effect; inconclusive = small, poorly fitted or top-dose-only effect; inactive = no such curve, though single readings can be large or run the other way. Numbered stars: 1 amine (or outer) side, 2 acyl side, 3 side chain; on linkers, the order of the positions; unused ones are H or OH. Bridge positions count the residues as written; N and C are the ends. Square brackets hold non-standard residues; d marks the D form. Peptide text beside a SMILES is read from it. I, II: the chains in the order shown. ξ: configuration not given here. Actinocin(9to1) = Cc1c2oc3c(C)ccc(C(=O)[*:1])c3nc-2c(C(=O)[*:2])c(N)c1=O; ξNMeV = CNC(C(=O)O)C(C)C; ξV = CC(C)C(N)C(=O)O; Sar = CNCC(=O)O

Tested on: zebrafish Abcb4 (ABCB1 homolog)
Test: qHTS for characterization and localization of zebrafish homologs of the human ABCB1 multidrug transporter: ABCB4 transfected cells
Conditions: CellTiter-Glo viability luminescence, 72 h; series mostly up to 46.1 µM; activity change, negative = inhibition: at the top concentration
Method in brief: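 About 90 known P-gp substrates were titrated onto four cell lines: vector control, MDR-19 (human P-gp) and zebrafish Abcb4 or Abcb5 transfectants. After 72 h, ATP luminescence (CellTiter-Glo) gave curves; cytotoxic required AC50 < 10 uM, >50% response and inhibitory curve class.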

Structure (SMILES)	Potency	activity change, negative = inhibition
Cc1c2oc3c(C)ccc(C(=O)N[C@@H]4C(=O)NC(C(C)C)C(=O)N5CCC[C@H]5C(=O)N(C)CC(=O)N(C)C(C(C)C)C(=O)O[C@@H]4C)c3nc-2c(C(=O)N[C@@H]2C(=O)NC(C(C)C)C(=O)N3CCC[C@H]3C(=O)N(C)CC(=O)N(C)C(C(C)C)C(=O)O[C@@H]2C)c(N)c1=O (stereo partly specified) (I: T[ξV]P[Sar][ξNMeV] / II: T[ξV]P[Sar][ξNMeV]; ester I:1-I:C, II:1-II:C; linker I:N-II:N via Actinocin(9to1))	0.418 µM (active)	–
Cc1cc(Nc2cc(N3CCN(C)CC3)nc(Sc3ccc(NC(=O)C4CC4)cc3)n2)n[nH]1	–	3.38% (inactive)
CCN(CCCO)CCCOc1ccc2c(Nc3cc(CC(=O)Nc4cccc(F)c4)[nH]n3)ncnc2c1	–	1.58% (inactive)
COc1cc2c(NC3CCN(C(C)C)CC3)nc(N3CCCN(C)CC3)nc2cc1OCCOCCN(C)C	–	-9.4% (inactive)
C#Cc1cccc(Nc2ncnc3cc(OC)c(OCCCCCCC(=O)NO)cc23)c1	13.2 µM (active)	–
Cc1ccc(C(=O)N(CCCN)[C@@H](c2oc3cc(Cl)ccc3c(=O)c2Cc2ccccc2)C(C)C)cc1	20.9 µM (active)	–
CCN(CC)Cc1ccc(C(=O)N(CCc2ccccc2OC)[C@@H]2CCNC2)cc1	–	4.66% (inactive)
CN(C)C/C=C/C(=O)Nc1cccc(C(=O)Nc2ccc(Nc3nccc(-c4cccnc4)n3)cc2)c1	–	-2.48% (inactive)
CC(C)CC(=O)Nc1n[nH]c2c1CN(C(=O)C1CCN(C)CC1)C2(C)C	–	4.88% (inactive)
CC(=O)C1(O)Cc2c(O)c3c(c(O)c2C(OC2CC(N)C(O)C(C)O2)C1)C(=O)c1c(O)cccc1C3=O (stereo unspecified)	0.526 µM (active)	–
Cc1ccc(-c2ncn(-c3ccc(Nc4nccc(-c5cccc(N6CCOCC6)c5)n4)cc3)n2)cn1	4.18 µM (active)	–
